Gal4-VP16 FLuc: Gal4-VP16 reporter inhibition counter-screen. Drosophila S2 Gal4-VP16 UAS-luciferase, luminescence, 20 h. Potency, µM (top dose mostly 53.6 µM), without a hit: at the top dose activity, negative = inhibition, actives largely listed as inhibitors. 3.5% of 310,000 active. AID 2546;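 note: Gal4-VP16 expression switched on by copper sulfate through the metallothionein promoter; potency is the fitted concentration of half-maximal effect; nearly all actives have a fitted effect of over 50% in size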
LDHA block: blocks human lactate dehydrogenase A; 0.15% of 480,000 active; activity change, % (values are at about 110 or 230 µM); purified LDHA, NADH/diaphorase-resazurin fluorescence; stronger effect = lower value; AID 1347041; P00338; in the data active = activity change below about -30%; inconclusive = mostly about -25% to -30%;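 note: plate controls were DMSO wells for no effect and wells without enzyme for full effect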
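Human LDH5 (2 nM) was incubated with 0.06 mM NADH and 0.2 mM pyruvate for 5 min at room temperature in Tris pH 7.4. Remaining NADH was coupled through diaphorase/resazurin, and resorufin fluorescence was read at 0 and 20 min.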
RORgamma inh: ROR gamma (mouse) transcription inhibition | P51450 | Drosophila S2 Gal4-RORgamma UAS-luciferase reporter, 20 h | Potency, µM (titrated, usually from 53.6 µM), for the others: at the top dose activity change, negative = inhibition, usual class: inhibitors | 5.4% of 310,000 active; note: potency is the fitted concentration of half-maximal effect; nearly all actives have a fitted effect of over 60% in size
Target sequence (P51450 whole entry, looked up, the tested form may be a part): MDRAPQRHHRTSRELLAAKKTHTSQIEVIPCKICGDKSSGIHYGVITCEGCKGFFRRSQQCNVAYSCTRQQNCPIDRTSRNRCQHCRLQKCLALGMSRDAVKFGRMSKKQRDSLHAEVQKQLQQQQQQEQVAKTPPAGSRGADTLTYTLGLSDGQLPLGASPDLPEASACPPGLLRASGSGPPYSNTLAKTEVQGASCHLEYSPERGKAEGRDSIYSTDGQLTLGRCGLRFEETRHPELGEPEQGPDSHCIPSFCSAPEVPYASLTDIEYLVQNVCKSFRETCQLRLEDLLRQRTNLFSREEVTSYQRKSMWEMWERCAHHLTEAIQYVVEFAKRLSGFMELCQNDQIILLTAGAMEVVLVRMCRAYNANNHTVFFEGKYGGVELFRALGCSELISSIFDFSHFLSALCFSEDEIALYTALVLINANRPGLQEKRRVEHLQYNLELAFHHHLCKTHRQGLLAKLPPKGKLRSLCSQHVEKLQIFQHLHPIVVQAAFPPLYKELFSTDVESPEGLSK
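Stably transfected Drosophila Schneider cells are the test system, with ROR gamma fused to Gal4 and luciferase under UAS control; luminescence is read after 20 hr of 700 uM copper sulfate induction at ambient temperature.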
IL1B secr inh: inhibitors of inflammasome signaling (IL-1 beta secretion); 4.7% of 360,000 active; AID 743279; activity change, % at 57.5 µM; THP-1 LPS/ATP IL-1B secretion, AlphaLISA, 16 h; stronger effect = lower value; in the data active = activity change below about -50%; inconclusive = mostly about -30% to -49%
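Secreted IL-1B measured by AlphaLISA bead assay after 16 h compound exposure of THP-1 cells; compounds (final up to 57.5 uM) added 1 h before LPS (250 ng/mL) and ATP (1.25 mM) stimulation; lower signal means less secretion.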
DT40 TDP1 no CPT: qHTS for Inhibitors of human tyrosyl-DNA phosphodiesterase 1 (TDP1): qHTS in cells in absence of CPT | DT40 Tdp1-/- hTDP1 cells, no CPT, ATP luminescence, 48 h | Potency, µM (series often up to 46.2 µM), for inactives: top-dose activity change, negative = growth inhibition, hits mostly inhibitors | 15% of 420,000 active; note: potency is the fitted concentration of half-maximal effect; nearly all actives have a fitted effect of over 55% in size
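Camptothecin absent (DMSO only). Human TDP1-complemented DT40 knockout cells, 400 cells/well, 37 °C for minimum 48 hr; ATP measured via CellTiter-Glo, 30 min dark incubation, luminescence.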
DT40 TDP1 CPT: growth inhibition of DT40 Tdp1-/-;hTDP1 cells with camptothecin (screen for TDP1 inhibitors) | chicken DT40 Tdp1-/-;hTDP1 cells + 20 nM CPT, ATP luminescence, 48 h | Potency, µM (series often up to 46.2 µM), inactives show at the top dose activity change, negative = growth inhibition, hits mostly inhibitors | 12% of 420,000 active; note: potency is the fitted concentration of half-maximal effect; nearly all actives have a fitted effect of over 55% in size
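Chicken DT40 Tdp1-/- cells stably complemented with human TDP1 were seeded at 400 cells/well in medium containing 20 nM camptothecin, exposed to pin-transferred compounds, and grown at 37 °C for at least 48 hr. Viability was read as ATP luminescence.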
* marks the source's active call; other numbers are inactive results; ! = repeats disagree; [ ] = another dose, or the depositor's remark. An excerpt weighted towards active compounds, which were near 18% of everything screened. Unless noted, calls come from the whole dose curve; as a rule, active = well fitted curve in the direction sought with a large enough effect; inconclusive = small, poorly fitted or top-dose-only effect, or another doubt; inactive = no such curve, though single readings can be large; an effect the other way counts as inactive or inconclusive. Unless noted, % is set by controls: 0 for no effect and ±100 for the full control effect.

`C[Si](C)(C)C#C/C=C/S(=O)(=O)c1ccccc1` gave LDHA block 6.
For CC(C)Cc1ccc(CN2CCCC(NC(=O)c3ccoc3)C2)cc1 (stereo not given) the results were Gal4-VP16 FLuc inconclusive, LDHA block -1, RORgamma inh 0%, IL1B secr inh -8, DT40 TDP1 no CPT 13µM* and DT40 TDP1 CPT 12µM*.
`O=S(CC(O)c1ccccc1)c1ccccc1` (stereo not given) gave LDHA block -1, IL1B secr inh 6, DT40 TDP1 no CPT 16µM* and DT40 TDP1 CPT inconclusive.
Screening Cc1cccc(/C=N/NC(=O)c2cccs2)n1 returned LDHA block 8.
Screening COc1cc(/C=C/[N+](=O)[O-])ccc1OCc1cccc(C(=O)O)c1 returned Gal4-VP16 FLuc -21%[10 µM], LDHA block 11, RORgamma inh 7.1µM*, IL1B secr inh -97*, DT40 TDP1 no CPT 16µM* and DT40 TDP1 CPT 16µM*.
`CCOc1cc(C2C(C#N)=C(N)Oc3n[nH]c(CC)c32)ccc1OCCN1CCOCC1` (stereo not given) gave Gal4-VP16 FLuc -1%, LDHA block -4, RORgamma inh -37%, IL1B secr inh -61*, DT40 TDP1 no CPT -11% and DT40 TDP1 CPT -18%.
Screening CCc1c(C)nc(Nc2nc(C)c3ccc(OC)cc3n2)[nH]c1=O returned Gal4-VP16 FLuc -12%, LDHA block 0, RORgamma inh 3%, IL1B secr inh -76*, DT40 TDP1 no CPT 16µM* and DT40 TDP1 CPT inconclusive.
COc1ccc(Cc2nnc(NC(=O)CSc3ccc(Cl)cc3)s2)cc1OC was read as Gal4-VP16 FLuc inconclusive and RORgamma inh 13µM*.
Screening CCC(C)NC(=O)CSc1ncnc2c1cnn2-c1ccccc1 (stereo not given) returned LDHA block 0.
For O=C(NC(c1cccnc1)C(F)(F)F)c1cc(COc2ccc3c(c2)CCCC3)on1 (stereo not given) the results were Gal4-VP16 FLuc 7.1µM*, LDHA block 1, RORgamma inh inconclusive, IL1B secr inh inconclusive, DT40 TDP1 no CPT 2.6µM* and DT40 TDP1 CPT 4.1µM*.
COc1ccc(C(=O)N/C(=C\c2cccc3ccccc23)C(=O)N2CCN(C)CC2)cc1 was read as LDHA block 0, IL1B secr inh inconclusive, DT40 TDP1 no CPT 18µM* and DT40 TDP1 CPT inconclusive.
`O=C(O)CCC(=O)c1cccnc1` gave LDHA block 2.
`COc1ccc(-n2c(C)cc(C(=O)CN3C(=O)NC4(CCCc5sccc54)C3=O)c2C)cc1` (stereo not given) gave Gal4-VP16 FLuc inconclusive, LDHA block 1, RORgamma inh inconclusive, IL1B secr inh -5, DT40 TDP1 no CPT 21µM* and DT40 TDP1 CPT 16µM*.
CCCc1nnc(NC(=O)Cn2ccc3c(Cl)cccc32)s1 was read as LDHA block -3.
For Cc1occc1C(=O)Nc1nc(CC(=O)Nc2ccc3c(c2)CCC3)cs1 the results were LDHA block -3.
For CCCN1Cc2cccc(C(=O)Nc3cc(Cl)cc(Cl)c3)c2C1=O the results were LDHA block 3.
Screening O=C(N/N=C/c1cccnc1)c1cc(O)c(O)c(O)c1 returned Gal4-VP16 FLuc -8%, LDHA block 36, RORgamma inh -8%, IL1B secr inh -20, DT40 TDP1 no CPT inconclusive and DT40 TDP1 CPT inconclusive.
`O=C(/C=C/C(Cl)(Cl)Cl)Nc1ccc(Cl)cc1` gave LDHA block -2, IL1B secr inh -104*, DT40 TDP1 no CPT 5.2µM* and DT40 TDP1 CPT 4.6µM*.
`O=C(/C=C/c1ccccc1)c1ccc2oc3ccccc3c2c1` gave LDHA block 2.
COc1ccccc1/C=C1\SC(=S)N(CCC(=O)NCCCn2ccnc2)C1=O was read as Gal4-VP16 FLuc -10%, LDHA block -8, RORgamma inh 16µM*, IL1B secr inh 10, DT40 TDP1 no CPT 2% and DT40 TDP1 CPT 9%.
`COc1ccc(CNC(=O)Cn2c(=O)c3c(ncn3C3CCCC3)n(Cc3ccccc3)c2=O)cc1` gave LDHA block -2.
For CCN(c1ccccc1)S(=O)(=O)c1ccc(NC(=O)c2nc(SC)ncc2Cl)cc1 the results were LDHA block 3, DT40 TDP1 no CPT 21µM* and DT40 TDP1 CPT 12µM*.
For CCOC(=O)c1c(NC(=O)C(C)Sc2cn(CCNC(=O)c3ccc(OCC)cc3)c3ccccc23)sc2c1CCC2 (stereo not given) the results were LDHA block -5, DT40 TDP1 no CPT inconclusive and DT40 TDP1 CPT inconclusive.
Screening COc1ccc(Cn2c(O)c(C=Nc3ccc(C)cc3)c3ccccc3c2=O)cc1 returned Gal4-VP16 FLuc -1%, LDHA block -5, RORgamma inh 3%, IL1B secr inh -13, DT40 TDP1 no CPT -21% and DT40 TDP1 CPT -3%.
`O=C1N/C(=N\N=C\c2cccs2)SC1Cc1ccc(Cl)c(Cl)c1` (stereo not given) gave Gal4-VP16 FLuc 0.71µM*, LDHA block -7, RORgamma inh 0.45µM*, IL1B secr inh 4, DT40 TDP1 no CPT inconclusive and DT40 TDP1 CPT -22%.
For CCn1nc(C(=O)Nc2ccc(OC)c(OCCOC)c2)c2ccccc2c1=O the results were LDHA block -3.
Screening C/C(=N\NC(=O)c1cc(Cl)ccc1O)c1ccc(Br)s1 returned Gal4-VP16 FLuc 2.5µM*, LDHA block -4, RORgamma inh 6.3µM*, IL1B secr inh 18, DT40 TDP1 no CPT inconclusive and DT40 TDP1 CPT inconclusive.

Screening results: PubChem BioAssay, National Center for Advancing Translational Sciences (NCATS)
